The values that follow come from PubChem BioAssay AID489043 (National Center for Advancing Translational Sciences (NCATS), 2010).

Results filed as inconclusive are left out. Values without a mark were called inactive. Activity calls are given as the source filed them. Calls come from the whole dose curve; as a rule, active = well fitted activation curve with a large enough effect; inconclusive = small, poorly fitted or top-dose-only effect; inactive = flat fitted curve, though single readings scatter.
Potency is the fitted concentration of half-maximal effect.

The target of the test is Relaxin receptor 2 (Homo sapiens) (UniProt Q8WXD0). In words: qHTS Assay for Agonists of the Relaxin Receptor RXFP1: RXFP2 Hit Validation.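 For activation: 0% = buffer only basal cAMP and 100% = 29 nM porcine relaxin.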 Note: nearly all actives have a fitted effect of over 65% in size. The following applies: HEK293 RXFP2 cAMP TR-FRET, 30 min; series mostly up to 115 µM; activation: at the top concentration. Put shortly: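 HEK293 cells expressing RXFP2, cultured 16-24 hr, treated 30 min at 37C with compounds plus PDE4 inhibitor Ro 20174. cAMP measured by HTRF TR-FRET; EC50 from Hill fits, normalized to buffer and 29 nM porcine relaxin.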
Relaxin receptor 2 (Homo sapiens), sequence (Q8WXD0 whole entry, looked up): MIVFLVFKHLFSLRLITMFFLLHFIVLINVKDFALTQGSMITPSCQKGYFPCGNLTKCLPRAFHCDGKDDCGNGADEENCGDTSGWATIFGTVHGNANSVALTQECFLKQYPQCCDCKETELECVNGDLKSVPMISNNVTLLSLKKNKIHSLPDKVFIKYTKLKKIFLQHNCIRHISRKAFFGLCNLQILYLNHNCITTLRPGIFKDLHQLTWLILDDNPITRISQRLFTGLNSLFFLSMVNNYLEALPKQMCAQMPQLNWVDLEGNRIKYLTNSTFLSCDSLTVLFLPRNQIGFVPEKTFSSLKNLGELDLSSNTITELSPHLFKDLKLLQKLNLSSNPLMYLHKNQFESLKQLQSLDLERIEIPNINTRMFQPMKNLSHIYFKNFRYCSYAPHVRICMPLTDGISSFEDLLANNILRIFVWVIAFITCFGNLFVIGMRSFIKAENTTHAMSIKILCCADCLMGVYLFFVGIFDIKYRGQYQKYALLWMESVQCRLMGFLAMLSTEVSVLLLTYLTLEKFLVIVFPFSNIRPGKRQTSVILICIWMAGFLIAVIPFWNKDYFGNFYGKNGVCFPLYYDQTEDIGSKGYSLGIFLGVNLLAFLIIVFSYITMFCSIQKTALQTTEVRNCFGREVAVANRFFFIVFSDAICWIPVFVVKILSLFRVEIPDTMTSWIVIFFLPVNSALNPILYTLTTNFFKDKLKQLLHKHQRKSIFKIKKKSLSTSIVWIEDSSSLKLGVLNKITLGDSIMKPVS
Background: In qHTS, concentration-response curves come from the screen itself.
On to `S=c1nc[nH]c2c1[nH]c1ccccc12`, for which the Potency was 6.9 µM (active).
As to `CCOP1(=O)OCC2OC(n3cnc4c(N)ncnc43)C(O)C2O1` (stereo not drawn), the Potency is 7.76 µM (active).
Turning to `O=C(O)c1ccc(N=C2NC(=O)C(CO)(CO)S2)cc1`, the “activation” value was 2.73% [at 44.7 µM].
With `O=C(O)c1ccc(CN2C(=O)c3ccc(C(=O)O)cc3C2=O)cc1`, the “activation” value is 5.29%.
The same measure, in the same setting: the figure for `CN(Cc1ccccc1)C(=O)c1ccccc1NC(=O)c1ccco1` is 3.37% [at 125 µM]; for `O=C(Nc1ccccc1C(=O)N1CCCCC1)c1ccco1` it is -0.174% [at 125 µM].
As for `COc1ccc(CN2C(=O)c3cccnc3C2=O)cc1S(=O)(=O)NC1CCCCC1C` (stereo not drawn), the Potency was 15.5 µM (active).
With `CN1CCN(C(=O)CCc2nnc3ccc(N4CCC5(CC4)OCCO5)nn23)CC1`, the “activation” value was 25.3%.
`CCOC(=O)C1CCN(C(=O)c2cc3c(=O)n4ccccc4nc3s2)CC1`: the Potency is 48.9 µM (active).
Turning to `CCOC(=O)CSc1nc(=O)n2cc(C)ccc2n1`, the “activation” value is 21.2%.
Regarding `NC(=S)c1cc2ccc(O)cc2oc1=O`, the Potency was 4.88 µM (active).
For `COc1ccc(Cl)cc1-c1n[nH]c(=S)o1`, the Potency is 4.88 µM (active).
Turning to `COC(=O)c1cc(CN2C(=O)c3ccccc3C2=O)c(O)c([N+](=O)[O-])c1`, the Potency was 38.9 µM (active).
The same measure, in the same setting: the figure for `Cc1ccc2[nH]c3c(=S)nc[nH]c3c2c1` is 6.9 µM (active).
For the compound `O=C(OCc1nc2ccsc2c(=O)[nH]1)c1cccc(S(=O)(=O)N2CCOCC2)c1`, the Potency is 34.6 µM (active).
As to `O=C(Nc1ccccc1C(=O)N1CCOCC1)c1ccco1`, the “activation” value was 0.881% [at 125 µM].
Turning to `CN(C)c1ccc(C(=S)N2CCN(S(=O)(=O)c3ccccc3)CC2)cc1`, the “activation” value was 7.33%.
On to `CC[N+](CC)(CCCCS(=O)(=O)[O-])CCNP1(=O)C=C(c2ccccc2)OC(c2ccccc2)=C1`, for which the Potency is 34.6 µM (active).
